Screening results: PubChem, National Center for Advancing Translational Sciences (NCATS)
TbPYK inhibitor: qHTS of Trypanosoma Brucei Inhibitors; AID 624173, 2012; TbPYK enzyme, Kinase-Glo Plus ATP luminescence, 45 min; Potency, µM (highest dose often 76.8 µM), without a hit: at the top dose activity, negative = inhibition, hits mostly inhibitors; 410,000 compounds, 0.12% hits; pyruvate kinase (Trypanosoma brucei), Q57TT1; note: potency is the fitted concentration of half-maximal effect; % is set by controls: 0 for no effect and ±100 for the full control effect; nearly all actives have a fitted effect of over 50% in size
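TbPYK + substrate in 50 mM TEA pH 7.2, 100 mM KCl, 10 mM MgCl2, 0.05% BSA, 0.01% Tween-20; cpd pinned; ADP 130 uM final; 45 min RT; Kinase-Glo Plus 10 min; luminescence endpoint.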
Shiga toxin inh: A qHTS for Small Molecule Inhibitors of Shiga Toxin; Vero cells, Shiga toxin protein synthesis inhibition reporter; AID 2315, 2010; 290,000 compounds, 9.2% hits; inhibition, % at 38.7 µM; in the data active = inhibition mostly above about 28%, no sharp cut-off; inactive = mostly below about 43%; note: 0% is about no effect
Cycloheximide cs: Cycloheximide Counterscreen for Small Molecule Inhibitors of Shiga Toxin; cell reporter, cycloheximide protein synthesis inhibition counterscreen; max response, %; 300,000 compounds, 12% hits; in the data active = max response mostly above about 13%, no sharp cut-off; inactive = mostly below about 14%; note: read at 38.3 µM for the half of the compounds with a filed dose; 0% is about no effect
FBPA Giardia inh: qHTS Assay for Inhibitors of Fructose-1,6-bisphosphate Aldolase from Giardia Lamblia | A8B2U2 | purified Giardia FBPA | Potency, µM (highest dose often 59.6 µM), for the others: top-dose activity, negative = inhibition, most hits filed as inhibitors | 290,000 compounds, 0.71% hits; note: potency is the fitted concentration of half-maximal effect; % is set by controls: 0 for no effect and ±100 for the full control effect; nearly all actives have a fitted effect of over 55% in size
Target sequence (A8B2U2 whole entry, looked up): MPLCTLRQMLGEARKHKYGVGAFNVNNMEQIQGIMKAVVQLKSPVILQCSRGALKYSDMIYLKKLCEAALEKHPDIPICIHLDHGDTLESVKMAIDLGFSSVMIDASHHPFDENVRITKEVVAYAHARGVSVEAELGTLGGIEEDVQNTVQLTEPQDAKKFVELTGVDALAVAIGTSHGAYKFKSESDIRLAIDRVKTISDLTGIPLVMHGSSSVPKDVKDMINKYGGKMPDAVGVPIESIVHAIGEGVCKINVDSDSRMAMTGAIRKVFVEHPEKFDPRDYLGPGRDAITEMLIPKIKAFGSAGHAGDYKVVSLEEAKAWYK
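Giardia FBPA (40 nM reagent) was preincubated 10 min at RT with compound (up to 57.5 uM final), then substrate plus GAPDH/TPI/NAD/arsenate coupling system with diaphorase/resazurin was added; resorufin fluorescence (525/598 nm) was read after 20 min.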
RE007 growth inh: qHTS Assay for Inhibitors of the HIV-1 protein Vpr; Potency, µM (top dose mostly 92.2 µM), inactives show at the highest dose activity change, negative = less growth, most hits filed as inhibitors; S. pombe RE007 Vpr strain, BacTiter-Glo ATP luminescence, 24 h; AID 651644, 2012; 360,000 compounds, 0.21% hits; active = well fitted falling curve with a large enough effect; inconclusive = small, poorly fitted or top-dose-only effect; inactive = no such curve, though single readings can be large or run the other way; note: potency is the fitted concentration of half-maximal effect; % is set by controls: 0 for no effect and ±100 for the full control effect; nearly all actives have a fitted effect of over 50% in size
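Fission yeast RE007 carrying one integrated HIV-1 vpr copy, seeded at OD 0.01 in PMG+AL medium with 23 nL pinned compound. Grown 24 h at 30 degrees; viability read by BacTiter-Glo luminescence after 5 min.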
LmPK inhibitor: qHTS Assay for Inhibitors of Leishmania Mexicana Pyruvate Kinase (LmPK); Q27686; Potency, µM (highest dose often 57.5 µM), inactives show top-dose activity change, negative = inhibition, hits mostly inhibitors; 290,000 compounds, 0.37% hits; purified LmPK, Kinase-Glo ATP luminescence, 1 h; note: potency is the fitted concentration of half-maximal effect; % is set by controls: 0 for no effect and ±100 for the full control effect
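0.1 nM LmPK, 0.5 mM PEP, 0.1 mM ADP; 50 mM imidazole pH 7.2, 7 mM MgCl2, 50 mM KCl; 1 h RT. Kinase-Glo luminescence readout, normalized to no-enzyme (full inhibition) and uninhibited wells.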
Starred values were filed as active, the others as inactive; i = inactive; ? = inconclusive; . = not tested or not shown; + = active, no number; [ ] = remark or other dose. The sample as a whole holds a higher share of hits than the screen did. Unless noted, calls come from the whole dose curve; as a rule, active = well fitted curve in the direction sought with a large enough effect; inconclusive = small, poorly fitted or top-dose-only effect, or another doubt; inactive = no such curve, though single readings can be large; an effect the other way counts as inactive or inconclusive.

SMILES	TbPYK inhibitor	Shiga toxin inh	Cycloheximide cs	FBPA Giardia inh	RE007 growth inh	LmPK inhibitor
Cc1nnc(SCC(=O)NC(=O)Nc2ccc3c(c2)OCCO3)s1	4.9%	44.7*	30.4*	-1.5%	-5.5%	-3.2%
O=C(COc1ccc(Cl)cc1)OCc1csc(Nc2ccccc2)n1	-1.3%	17.7	9.8	-6.2%	-25.3%	2.1%
S=c1[nH]c(-c2ccccc2)cn1/N=C/c1ccc(Br)cc1	-31.9%	35.8	19.7*	4.4%	4.3%	0.1%
CC(O)(c1ccccc1)c1nc(-c2cccc(C(F)(F)F)c2)cs1 (centres undefined)	-1.7%	.	.	.	?	.
COc1ccc(Br)cc1CN1CCN(C(=O)c2ccc(OC)c(OC)c2)CC1	-5.4%	-9.9	1.1	?	2.6%	-0.3%
CCCOc1ccc(/C=C/C(=O)N2CCN(c3ccccn3)CC2)cc1	0.3%	-15.8	7.8	0.9%	-17.2%	-9.3%
C/C(=N\Nc1ccc2nncn2n1)c1cccs1	-11.2%	20.9	40.6*	2.6%	-1.7%	-14.5%
CCn1ccc2cc(S(=O)(=O)N3CCCN(C(=O)Nc4ccc(C)c(F)c4)CC3)ccc21	-9.9%	.	.	.	.	.
Cc1cc(C(=O)N/N=C/c2ccccn2)n[nH]1	7.5%	37.5	17.7*	?	-1.2%	-1.2%
Cc1ccnc(NC(=O)c2ccccc2[N+](=O)[O-])c1	-2.7%	19.4	18.9*	1.1%	-12.0%	-12.7%
CCCC[C@]12Cc3cc(OC)c(OC)cc3C(O1)c1c(cc(-c3ccccc3)oc1=O)O2	.	i	-1.2	12.8%[12.9 µM]	.	-4.9%[11.5 µM]
CCOC(=O)c1c(S(=O)(=O)NCC(=O)Nc2cccc(SC)c2)c(C)n(C)c1C	-6.9%	.	.	.	.	.
N#CCCN1CCCN(CCC#N)CCN(CCC#N)CCCN(CCC#N)CC1	-4.3%	-11.6	-3.3	?	0.5%	-3.2%
CCCN1C(=O)C(Cc2nc3ccccc3c(=O)n2CC)c2cc(Br)ccc21 (centres undefined)	6.5%	.	.	.	.	.
CCN1c2ccccc2-c2nc(SCC(=O)Nc3cccc(C)c3C)ncc2S1(=O)=O	-3.3%	.	.	.	.	.
O=C(O)/C=C/C(=O)Nc1ccccc1C(=O)OCC(=O)c1ccc2c(c1)OCCO2	-5.6%	74.6*	24.9*	4.2%	16.3%	-22.2%
Cc1cccc(CCNC(=O)c2ccc(CSCc3cccc(Cl)c3)o2)c1	-2.2%	.	.	.	.	.
Cc1cccc(/C(N)=N/OC(=O)COc2ccccc2Cl)c1	-8.9%	21.3*	65.8*	-2.9%	8.9%	-2.2%
CSCCOC(=O)C1=C(C)Nc2ccc(C)cc2S1	-14.4%	7.0	13.8*	?	-26.6%	-2.8%
CCOC(=O)N1CCN(c2c(Nc3ccc4c(c3)OCCO4)c(=O)c2=O)CC1	-1.3%	63.6*	52.5*	?	-7.6%	9.1%
CC(C)NC(=S)NC(=O)c1ccc(-c2ccccc2)cc1	-1.3%	25.6*	11.2	1.7%	-10.5%	-2.4%
O=C(CSc1ccccc1)NC1=NCCS1	-1.1%	44.5	22.2*	-0.3%	-2.3%	1.4%
CC(c1ccc(F)cc1)n1c(Cn2ncc3ccccc3c2=O)n[nH]c1=S (centres undefined)	12.6µM*	-17.0	1.1	6.2%	18.3%	5.5%
COC(=O)C(O)(c1ccc(N=Cc2ccccc2O)c(C)c1)C(F)(F)F (centres undefined)	-1.5%	-7.1	-2.3	0.2%	6.1%	-9.9%
CC(=O)Nc1ccc(NC(=O)CSc2nnc(-c3ccc4c(c3)OCO4)o2)cc1	0.4%	.	.	.	-9.1%	.
SMILES	TbPYK inhibitor	Shiga toxin inh	Cycloheximide cs	FBPA Giardia inh	RE007 growth inh	LmPK inhibitor
CC(=O)c1ccc(NS(=O)(=O)c2ccccc2)cc1	-0.1%	13.6	-2.5	10.7%	-17.1%	-6.0%
O=C(CN(Cc1ccco1)S(=O)(=O)c1cccs1)Nc1ccccc1C(F)(F)F	-12.1%	42.1*	24.3*	-1.7%	4.1%	-2.7%
CSc1snnc1-c1ccccc1	-2.5%	-1.1	3.1	-0.4%	-9.0%	-2.2%
CCC(=O)N1CCc2cc(S(=O)(=O)NC(CC(C)C)C(=O)Nc3cc(C)ccc3OC)ccc21 (centres undefined)	-0.2%	.	.	.	.	.
Cc1ccc(C(=O)Nc2cccc(-c3nc4cccnc4s3)c2C)cc1	5.1%	.	.	.	.	.
CC1(C)Oc2ccc(C(=O)N/N=C/c3ccc(O)cc3)cc2NC1=O	0.3%	-4.5	-3.3	.	12.1%	-3.8%
O=C(CSc1nnc(-c2ccco2)o1)c1ccc[nH]1	1.3%	110.3*	50.1*	-16.9%	32.0%	-2.1%
Cc1cc(NC(=O)c2cccc(COc3ccc(Br)cc3)c2)no1	-9.3%	+	111.8*	0.4%	-10.2%	-0.8%
O=C(Nc1nccs1)c1ccc2c(c1)C(=O)N(Cc1cccnc1)C2=O	2.0%	18.3	-2.8	.	14.5%	-3.5%
Cc1cc(C)c2c(N)c(C(=O)c3ccc(Cl)c(Cl)c3)sc2n1	4.3%	81.6*	21.4	13.9%	-6.8%	1.4%
O=C(Nc1nnc(-c2ccccc2F)s1)Nc1ccccc1F	-1.3%	19.7	12.5	4.7%	3.2%	-4.9%
N/C(=N\OC(=O)c1ccc(Cl)cc1Cl)c1ccc(Cl)cc1	3.1%	114.4*	49.7*	1.3%	?	-13.0%
Cc1ccc(NC(=O)Cc2noc3ccccc23)nc1	5.2%	59.3*	23.1*	-0.7%	8.6%	-4.4%
O=[N+]([O-])c1ccc(-c2cnc3ccccc3n2)cc1	-9.6%	32.0*	26.0*	-2.3%	6.5%	-0.1%
CCCCSc1nnc2c(n1)OC(C(=O)c1ccccc1)Nc1ccccc1-2 (centres undefined)	.	25.2	15.0*	16.2%	.	-3.4%
O=c1[nH]c2c(c(=O)[nH]1)OCN(Cc1ccccc1)C2	-5.5%	.	.	.	0.0%	.
CNC(=S)Nc1cccc(C(C)=O)c1	4.2%	14.7	1.9	-1.1%	16.0%	4.4%
COC(=O)/C=C1\N/C(=N/c2nc(C)c3cc(OC)ccc3n2)NC1=O	-0.6%	-19.3	-0.3	21.8%	-16.5%	-0.7%
